The entries come from a sample that favours hits as a whole.
Methyltransferases: Primary Screen for Target Class Profiling of Small Molecule Inhibitors of Methyltransferases | hit rate 3.9% among 25,000 | calls only at 40 µM | purified enzyme, MTase-Glo SAH luminescence; active compounds read low; call rule not given here
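Each enzyme was reacted with SAM and its substrate, with compounds tested once at 40 uM; SAH formed was read by MTase-Glo luminescence.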
Calls only; . = inactive; + = active, no number; ! = not confirmed by another sample.

SMILES	Methyltransferases
C/C=C/c1ccc2oc(-c3ccc(O)c(OC)c3)c(C)c2c1	.
CSCC1OC(n2cnc3c(=O)[nH]cnc32)C(O)C1O (configuration not stated)	.
Cc1oc(C(O)c2ccccc2)nc1C(=O)Nc1ccc(C(=O)Nc2ccccc2)cc1 (configuration not stated)	.
Cc1cc(NC(=O)c2cccc(NC(=O)/C=C/CN(C)C)c2)ccc1Nc1nccc(-c2cccnc2)n1	+
O=C(c1nc2c(o1)CCN(Cc1cccc(F)c1)CC2)N1CCOCC1	.
O=C(Cn1nc2n(CCc3ccccc3)c(=O)c3ccccc3n2c1=O)NCc1ccc(Cl)cc1	.
Cc1cc(NC(=O)N2CCn3cccc3C2C)ccc1Br (configuration not stated)	.
CC1(C(=O)NC2CCCCCCC2)Cc2ccccc2C(=O)N1C1CCCC1 (configuration not stated)	.
COc1c(O)cc2c(c1O)C(=O)O[C@H](C)[C@H]2O	+
CNS(=O)(=O)CCc1ccc2[nH]cc(C3CCN(C)CC3)c2c1	.
O=C1NC(=O)C(c2ccccc2[N+](=O)[O-])=C1Nc1ccc(O)c(Cl)c1	+
O=C(NC1CCCN(c2cc(N3CCCC3)ncn2)C1)c1ccco1 (configuration not stated)	.
CCN1CCC[C@@H]1CNC(=O)c1ccc2c(c1)NC(=O)/C(=C/c1ccccc1F)S2	+
CC1(C(=O)NC2CCCC2)Cn2cnc(C(=O)NCc3ccccc3F)c2C(=O)N1C1CC1 (configuration not stated)	.
CN(C)c1ccc(/C=C2\C(=O)Nc3ccccc32)cc1	+
CN1C(=O)c2cc(C(=O)NCCc3ccccc3)nn2CC1(C)C(=O)NC1CCCC1 (configuration not stated)	.
CCC(C)NC(=O)c1ccc2c(=O)n(C(C)C)c3nn(Cc4c(F)cccc4Cl)c(=O)n3c2c1 (configuration not stated)	.
O=C(C1CC2(CCNCC2)CN1)N1CCC(c2nc3ccccc3[nH]2)CC1 (configuration not stated)	.
CNCc1ccc(-c2[nH]c3cc(F)cc4c3c2CCNC4=O)cc1	+!
C=CCn1c(=O)c2ccc(C(=O)NC(C)C)cc2n2c(=O)n(CC(=O)N(C)c3ccc(F)cc3)nc12	.
CN1CCN(CCCN2c3ccccc3Sc3ccc(Cl)cc32)CC1	.
NC(=O)c1cnc(-c2ccc(C3(N)CCC3)cc2)c(-c2ccccc2)c1	+
CCCn1c(=O)c2cc(F)ccc2n2c(SCC(=O)Nc3ccc(C)cc3Cl)nnc12	.
Cc1ccc(Cn2c(=O)c3ccccc3n3c(CCC(=O)NC4CCC(C)CC4)nnc23)cc1 (configuration not stated)	.
COC(=O)c1ncn2c1C(=O)N(Cc1ccccc1OC)C(C)(C(=O)NC1CCCCCC1)C2 (configuration not stated)	.
SMILES	Methyltransferases
CCOC(=O)c1ccc2c(c1)[C@@H]1C=CC[C@@H]1[C@H](c1ccccc1Br)N2	.
CC(C)(C)NC(=O)Nc1cccc(Nc2ncc(F)c(NC(C)(C)CO)n2)c1	.
CN(CCCN1C(=O)c2ccc(-c3ccco3)n2CC1(C)C(=O)NC1CCCCC1)C1CCCCC1 (configuration not stated)	.
CN(Cc1ccccc1)C(=O)CN(C)S(=O)(=O)c1ccc2[nH]c3c(c2c1)CCCC3	.
CCCN1C(=O)c2c(C(=O)NCc3ccccc3OC)ncn2CC1(C)C(=O)NCc1ccc(C)cc1 (configuration not stated)	.
COc1ccccc1CNCCCCCCNCCCCCCCCNCCCCCCNCc1ccccc1OC	+
CCOc1ccc(NC(=O)N2CCn3cccc3C2C(C)C)cc1 (configuration not stated)	.
OC[C@H](Cc1ccccc1)Nc1nc(Oc2ccc3c(c2)CCC3)nc2c1ncn2Cc1ccc(-c2ccccc2)cc1	+
CCOC(=O)CNC(=O)N1Cc2c(sc3c2CCCC3)-n2cccc2C1c1cccc(C)c1 (configuration not stated)	.
CCc1cc2c(cc3n2CC(C)(C(=O)NC2CCCCCC2)N(CCCOC)C3=O)s1 (configuration not stated)	.
CCCNC(=O)c1cc2n(n1)CC(C)(C(=O)NC1CCCCCC1)N(C)C2=O (configuration not stated)	.
COC(=O)c1cc2n(n1)CC(C)(C(=O)NC1CCCCCC1)N(Cc1ccccc1)C2=O (configuration not stated)	.
Fc1cccc(-c2nnn3c2nc(N2CCCC2)c2cc(Cl)ccc23)c1	.
COc1ccc(CCNC(=O)C(C)n2ccc3cc(S(=O)(=O)N4CCCC4)ccc32)c(OC)c1 (configuration not stated)	.
CCC(C)NC(=O)c1ccc2c(=O)n(CCC(C)C)c3nn(CC(=O)c4ccccc4)c(=O)n3c2c1 (configuration not stated)	.
CCOC(=O)c1cc2n(n1)CC(C)(C(=O)NC1CCCCC1)N(c1ccc(F)cc1C)C2=O (configuration not stated)	.
CCOc1ccc(CCNS(=O)(=O)c2ccc3oc(=O)c4ncn(C)c4c3c2)cc1OCC	.
COc1cccc(-c2ccc(C(=O)N3CCC(NC(=O)N(C)C)CC3)cc2)c1	.
CCN1C(=O)c2cc(C(=O)NCc3ccccc3F)nn2CC1(C)C(=O)NC1CCCC1 (configuration not stated)	.
O=C(O)Cc1ccc(O)c(O)c1	+
CN1CCN(CCCN2C(=O)c3cc4sccc4n3CC2(C)C(=O)NC2CCCCC2)CC1 (configuration not stated)	.
COc1cccc(CN2C(=O)c3cc4oc(C)cc4n3CC2(C)C(=O)NC2CCCCCCC2)c1 (configuration not stated)	.
C=CCn1c(=O)c2ccc(C(=O)NC(C)C)cc2n2c(=O)n(CC(=O)N(C)c3ccccc3)nc12	.
Cc1ccc(CN2C(=O)c3cc4oc(C)cc4n3CC2(C)C(=O)NC2CCCCCCC2)cc1 (configuration not stated)	.
Cc1cc2c(cc3n2CC(C)(C(=O)NC2CCCCCC2)N(C2CCCc4ccccc42)C3=O)o1 (configuration not stated)	.
SMILES	Methyltransferases
Cc1[nH]c2ccccc2c1C(=O)Cn1nc2n(Cc3ccccc3)c(=O)c3ccccc3n2c1=O	.
CCc1ccc(C(=O)NC(Cc2c[nH]c3ccccc23)C(=O)OCC(=O)c2ccc(C)cc2)cc1 (configuration not stated)	.
COc1cc(-c2ccc(O)cc2)c(OC)c(O)c1C1=CC(=O)OC1CC(=O)O (configuration not stated)	.
Cc1ccc(CNC(=O)CCCc2nnc3n4nc(-c5ccccc5)nc4c4ccccc4n23)cc1	.
C=C(C(=O)O)[C@@H]1CC=C2CCC[C@H](C)[C@@]2(C)C1	.
Cc1ccc(CN2CCC3(CC2)CC(c2ccccc2)C(=O)N3C)cc1F (configuration not stated)	.

Assay outcomes as filed in PubChem.
